The results in this text go back to PubChem BioAssay (Tox21).

Several values for one entry are separate records, joined by “and”; a condition that tells them apart may be missing. Equal entries are not always repeated. Inconclusive results are not listed. A structure can be active in one record and inactive in another. Activity calls are given as the source filed them. The call rests on the fitted dose curve; in most records, active means well fitted inhibition curve with a large enough effect in the signal ratio in the repeat runs; inconclusive means weak or mixed curves, or effect the other way; inactive means flat fitted curve, though single readings scatter; the % refers to the signal ratio.
On the % scale 0 is the no-effect control and ±100 the full control effect; potency means the concentration at half of the fitted maximal effect.

The experiment in a line: qHTS assay for small molecule disruptors of the mitochondrial membrane potential (AID 720635). As to conditions: HepG2 mitochondrial membrane potential, Mito-MPS dye ratio; series mostly up to 83.2 µM; ratio activity, negative = MMP loss: at the top concentration. An excerpt: U.S. Tox21 Program National Center for Advancing Translational Sciences [NCATS] NIH Chemical Genomics Center [NCGC] U.S. Environmental Protection Agency [EPA] National Institutes of Environmental Health Sciences [NIEHS] National Toxicology Program [NTP] U.S. Food and Drug Administration [FDA] Tox21 Assay Overview: Mitochondrial membrane potential (MMP), one of the parameters for mitochondrial function, is generated by mitochondrial electron transport chain that creates an electrochemical gradient by a series of redox reactions. This gradient drives the synthesis of ATP, a crucial molecule for various cellular processes. Measuring MMP in living cells is commonly used to assess the effect of chemicals on mitochondrial function. […] The dye accumulates in the mitochondria of healthy cells as aggregates, with red fluorescence. The mitochondrial potential collapses and the dye can no longer accumulate in the mitochondria and remains in the cytoplasm in monomers, with green fluorescence.
Tox21 Assay Protocol Summary: 2,000 HepG2 cells in 5 uL/well were dispensed into black, clear-bottom 1536-well plates using a Multidrop Combi (Thermo Scientific) dispenser. The assay plates were incubated overnight at 37C to allow cells to attach to the wells, followed by the transfer of 23 nL compound or DMSO vehicle by a pin tool (Kalypsys). The plates were incubated for 1 hr at 37C and 5% CO2, followed by the addition of 5 uL of 2X Mito-MPS dye (BD Biosciences) into each well using Flying Reagent Dispenser (Aurora Discovery) and then following 30 min incubation at 37C. Fluorescence intensity (490nm excitation and 535nm emission for monomers; and 540nm excitation and 590nm emissions for aggregates) was measured using an Envision plate reader.
(In qHTS, concentration-response curves come from the screen itself.)
On to `CCCCCCOC(=O)CCCCCCCC(=O)OCCCCCC`, for which the “ratio activity, negative = MMP loss” value was 13.6% (inactive).
For the molecule `c1ccc(COCc2ccccc2)cc1`, the “ratio activity, negative = MMP loss” value was 14.7% [at 95.3 µM] (inactive).
The same measure, in the same setting: to `O=C(OCCOCCO)c1ccccc1Nc1cccc(C(F)(F)F)c1` belongs 19.4% [at 39.1 µM] (inactive); to `CC(=O)Nc1ccc(N)cc1`, 10.3% [at 95.3 µM] (inactive).
For `CCOC(=O)CC(=O)C(=O)OCC`, the “ratio activity, negative = MMP loss” value was 13.1% (inactive).
Still for that read-out and setting: to `C[Si](NC1CCCCC1)(NC1CCCCC1)NC1CCCCC1` belongs -19.8% (inactive); to `C[N+](C)(C)CCOC(N)=O`, -2.99% (inactive).
Regarding `CCCCCCOC(=O)C(C)C`, the “ratio activity, negative = MMP loss” value was 9.06% (inactive).
As to `Fc1ccccc1[C@@H](F)COC1CCC(Nc2ncnc3[nH]ncc23)CC1` (stereo not given in full), the Potency is 2.73 µM (active).
As to `O=C(Nc1ccccc1)Nc1ccccc1`, the Potency was 1.73 µM (active).
Still for that read-out and setting: then `CCCCC(=O)O[C@]1(C(=O)CO)[C@@H](C)C[C@H]2[C@@H]3CCC4=CC(=O)C=C[C@]4(C)[C@@]3(F)[C@@H](O)C[C@@]21C`, with 19.3 µM (active).
`O=C(O)c1cccc(O)c1`: the “ratio activity, negative = MMP loss” value was 18% [at 95.3 µM] (inactive).
The same measure, in the same setting: to `Cc1nccn1-c1ccc(Sc2cccc(C3(C(N)=O)CCOCC3)c2)cc1` belongs -29.7% (inactive).
Take `Cc1ccc(S(=O)(=O)NC2CCCCC2)cc1`: the Potency is 21.5 µM (active).
Still for that read-out and setting: to `CC1C2CC(CC2C2CCCC(O)C2)C1(C)C` (stereo not given) belongs 27.3 µM (active).
With `C/C=C(\C)C(=O)OCCC(C)CCC=C(C)C` (stereo not given), the “ratio activity, negative = MMP loss” value is -7.5% (inactive).
On to `COc1cc2[nH]c(=O)[nH]c(=O)c2cc1OC`, for which the “ratio activity, negative = MMP loss” value is 9.31% [at 39.1 µM] (inactive).
Regarding `O=[N+]([O-])c1cccc(S(=O)(=O)NCCNS(=O)(=O)c2cccc([N+](=O)[O-])c2)c1`, the Potency is 11.9 µM (active).
In the case of `NCC1CCCC(CN)C1` (stereo not given), the “ratio activity, negative = MMP loss” value is 23.3% (inactive).
Still for that read-out and setting: to `OCCSc1ccccc1` belongs 6.4% (inactive); to `CCCC(=O)O[C@]1(C(=O)COC(=O)CC)CC[C@H]2[C@@H]3CCC4=CC(=O)CC[C@]4(C)[C@H]3[C@@H](O)C[C@@]21C`, 9.23% (inactive); to `CCCCCCCCCCCC[N+](C)(C)CCCS(=O)(=O)[O-]`, 21.3% [at 95.3 µM] (inactive).
On the same count and under the same terms, then `CN1CCCN=C1/C=C/c1cccs1`, with 7.9% (inactive).
Same read-out and setting: then `Cc1nc2ccccc2s1`, with 5.42% [at 95.3 µM] (inactive).
As for `CC(Cl)C(Cl)Cl` (stereo not given), the “ratio activity, negative = MMP loss” value is 12.2% (inactive).
As to `CCCCCCCCCCCC[N+](C)(C)CC(=O)[O-]`, the “ratio activity, negative = MMP loss” value is 13.6% (inactive).
As for `CCCCCCCCSCCO`, the Potency was 24.3 µM (active).
Turning to `c1cc[c]([Bi]([c]2ccccc2)[c]2ccccc2)cc1`, the Potency was 24.3 µM (active).
In the case of `CC1=NN(c2ccc(C(=O)O)cc2)C(=O)C1`, the “ratio activity, negative = MMP loss” value is -23.3% (inactive).
In the case of `Cc1ccccc1N1C(=O)c2cc(S(N)(=O)=O)c(Cl)cc2NC1C` (stereo not given), the Potency result is “inactive”.
Turning to `CC#N`, the “ratio activity, negative = MMP loss” value was 21.7% [at 95.3 µM] (inactive).
With `[O]=[Bi]`, the ratio activity, negative = MMP loss is 14.9% [at 8.08 µM] (inactive).
The same measure, in the same setting: to `Nc1nccs1` belongs -17.3% (inactive).
Take `Cc1ccnc2ccccc12`: the Potency is 19.3 µM (active).
As to `CN(C)C(=O)Nc1ccc(Oc2ccc(Cl)cc2)cc1`, the Potency was 6.11 µM (active).
With `OCC1CC=CCC1` (stereo not given), the “ratio activity, negative = MMP loss” value was 15.7% (inactive).
As for `Cc1c(C(=O)NN2CCCCC2)nn(-c2ccc(Cl)cc2Cl)c1-c1ccc(Cl)cc1`, the Potency is 23.7 µM (active).
`COC(=O)Nc1nc2ccc(C(=O)c3cccs3)cc2[nH]1`: the Potency was 2.37 µM (active).
Take `CC[C@H](NC(=O)c1cc(F)ccc1NS(=O)(=O)c1cccc2cccnc12)c1ccccc1`: the Potency is 2.05 µM (active).
The same measure, in the same setting: then `Cc1cc(O)c(C(C)C)cc1Cl`, with “inactive and 4.33 µM (active)”.
